An excerpt weighted towards active compounds, which were near 19% of everything screened.
DT40 TDP1 no CPT = qHTS for Inhibitors of human tyrosyl-DNA phosphodiesterase 1 (TDP1): qHTS in cells in absence of CPT. Potency, µM (doses to about 46.2 µM), for inactives: at the highest dose activity change, negative = growth inhibition, hits mostly inhibitors. 420,000 tested, 15% active. DT40 Tdp1-/- hTDP1 cells, no CPT, ATP luminescence, 48 h. AID 686978, 2013; also: potency is read from the fitted curve at half-maximal effect; % is scaled to controls: 0 for no effect and ±100 for the full control effect; nearly all actives have a fitted effect of over 55% in size
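Growth of hTDP1-complemented DT40 Tdp1-knockout cells is measured by ATP luminescence after at least 48 hr compound exposure at 37 °C, with DMSO substituting for the 20 nM CPT used in the parallel screen.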
BCR signal inh = inhibitors of chronic active B-cell receptor signaling; AID 493014; ABC-DLBCL IkBa-CBG/CBR reporter, luminescence ratio, 4 h; Potency, µM (highest dose often 46.1 µM), for the others: at the top dose activity change, negative = inhibition, hits mostly inhibitors; 340,000 tested, 0.05% active; active = well fitted inhibition curve with a large enough effect in the signal ratio, with a control signal flat, not every such curve was filed as active; inconclusive = small, poorly fitted or top-dose-only effect, or effect the other way, or a change in a side signal; the % refers to the signal ratio;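 also: potency is read from the fitted curve at half-maximal effect; plate controls were basal doxycycline-induced cells for no effect and cells given 10 µM MG132 for full effect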
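Doxycycline induced both beetle luciferases in TMD8 lymphoma cells; IKK-driven degradation limits the IkappaBalpha-fused green signal, while red luminescence normalises for cell number and nonspecific effects. Compounds tested up to 46 uM, 4 hrs.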
MCF10A rereplic = induces DNA re-replication in MCF 10a normal breast cells; MCF 10A DNA re-replication, Hoechst nuclear intensity, 48 h; Potency, µM (doses to about 46.1 µM), for inactives: at the top dose activity, positive = re-replication, most hits filed as activators; 350,000 tested, 2.9% active; AID 624296; also: potency is read from the fitted curve at half-maximal effect; % of control where 0% means no effect; nearly all actives have a fitted effect of over 50% in size
IL1B secr inh = blocks inflammasome-driven IL-1 beta release; THP-1 LPS/ATP IL-1B secretion, AlphaLISA, 16 h; hits give low values; activity change, % at 57.5 µM; 360,000 tested, 4.7% active; in the data active = activity change below about -50%; inconclusive = mostly about -30% to -49%; also: % is scaled to controls: 0 for no effect and ±100 for the full control effect
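Secreted IL-1B measured by AlphaLISA bead assay after 16 h compound exposure of THP-1 cells; compounds (final up to 57.5 uM) added 1 h before LPS (250 ng/mL) and ATP (1.25 mM) stimulation; lower signal means less secretion.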
TDP1 cell CPT = DT40-hTDP1 cell growth loss with CPT | chicken DT40 Tdp1-/-;hTDP1 cells + 20 nM CPT, ATP luminescence, 48 h | Potency, µM (doses to about 46.2 µM), for inactives: at the top dose activity change, negative = growth inhibition, actives largely listed as inhibitors | 420,000 tested, 12% active; also: potency is read from the fitted curve at half-maximal effect; % is scaled to controls: 0 for no effect and ±100 for the full control effect; nearly all actives have a fitted effect of over 55% in size
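Chicken DT40 Tdp1-/- cells complemented with human TDP1, 400 cells/well, exposed to compounds plus 20 nM camptothecin for at least 48 h at 37 C; viability read as ATP content by CellTiter-Glo luminescence.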
SW480 rereplic = induces DNA re-replication in SW480 colon adenocarcinoma cells | 340,000 tested, 1.8% active | SW480 DNA re-replication, Hoechst DNA content imaging, 48 h | Potency, µM (doses to about 46.1 µM), without a hit: at the top dose re-replication activation, usual class: activators; also: potency is read from the fitted curve at half-maximal effect; % of control where 0% means no effect; nearly all actives have a fitted effect of over 55% in size
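Hoechst fluorescence of nuclei (405 nm excitation, 500-530 nm emission) measured by plate-scanning imager after 48 hr compound exposure at 37 C; re-replication scored as increased number of nuclei with elevated intensity.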
* marks the source's active call; other numbers are inactive results; ? = inconclusive; nt = no result shown; [ ] = dose if it differs, or a comment. Unless noted, calls follow the shape of the dose curve; as a rule, active = well fitted curve in the direction sought with a large enough effect; inconclusive = small, poorly fitted or top-dose-only effect, or another doubt; inactive = no such curve, though single readings can be large; an effect the other way counts as inactive or inconclusive.

SMILES	DT40 TDP1 no CPT	BCR signal inh	MCF10A rereplic	IL1B secr inh	TDP1 cell CPT	SW480 rereplic
CCOC(=O)N1CCC(NC(=O)C2CCCN(Cc3nc(-c4cccc(Cl)c4)oc3C)C2)CC1 (stereo unspecified)	0.73µM*	18%	2%	58	0.82µM*	-14%
COCCSc1ccccc1C(=O)NCc1ccc(S(N)(=O)=O)cc1	-17%	-1%	-8%	-5	?	-3%
Cc1c(C(=O)Nc2c(F)cccc2F)sc2ncn(CC(=O)N3CCCCC3)c(=O)c12	7%	?	-1%	20	-9%	0%
Cc1cc(-c2onc3ccc(Cl)cc23)ccc1O	?	-4%	?	?	?	5%
Cc1ccc2sc(N3CCN(CCNC(=O)c4ccco4)CC3)nc2c1C	?	-5%	25%	-7	?	3%
CCN(CC)C(=O)Cn1cnc2sc(C(=O)NCCCN3CCOCC3)c(C)c2c1=O	-8%	7%	-5%	11	15%	-3%
NS(=O)(=O)c1ccc(NC(=O)c2ccc3c(c2)CCCC3)cc1	-16%	-2%	0%	20	-11%	5%
Cc1ccc(Cc2nnc(SCC(=O)Nc3c(C)cccc3C)[nH]c2=O)cc1	6.5µM*	6%	0%	15	?	-3%
CCC(=O)c1cc(F)c(N2CCN(C(=O)Cc3ccccc3)CC2)cc1C	15µM*	0%	9%	-15	21µM*	10%
O=[N+]([O-])c1cc(Cl)cc(/C=N/NC(=S)Nc2ccc(S(=O)(=O)N3CCOCC3)cc2)c1O	?	?	-3%	124	?	?
CCCC(=O)NC(c1cccs1)c1cc(Cl)c2cccnc2c1O (stereo unspecified)	2.9µM*	7%	26%	89	5.2µM*	1.3µM*
CCc1ccc(CNC(=O)c2ccc3nc(C4CCCCC4)oc3c2)nc1	nt	0%	nt	nt	nt	nt
C[C@H](CO)N1C[C@H](C)[C@@H](CN(C)Cc2ccc(C(=O)O)cc2)Oc2c(NS(=O)(=O)c3cn(C)cn3)cccc2C1=O	-17%	1%	?	20	6%	-5%
CCN1C(=O)[C@H]2[C@@H](c3ccc(-c4ccc(Cl)c(Cl)c4)cc3)N[C@@](CC(C)C)(C(=O)OC)[C@H]2C1=O	?	?	?	0	4.1µM*	12%
CN1CCN(c2ncc3nc(-c4ccccc4)c(=O)n(Cc4cccs4)c3n2)CC1	16µM*	nt	nt	nt	?	nt
COc1ccc(Cl)cc1C(=O)NCc1ccco1	-6%	-3%	-5%	?	2%	-18%
CCOC(=O)C1(Cc2cccc(OC)c2)CCN(C/C=C/c2ccccc2)CC1	18µM*	?	16%	-92*	16µM*	-20%
COc1ccc(Nc2nc(N3CCOCC3)nc(N3CCOCC3)n2)cc1	?	-8%	6%	-10	-23%	-7%
CCN(CC)c1ccc(/C=N/n2c(C)nc3ccccc3c2=O)cc1	?	?	?	-29	?	1%
Cc1cc(C)cc(N=c2c([N+](=O)[O-])nn(-c3ccc4c(c3)OCCO4)n2O)c1	2.9µM*	-27%	5%	-19	2.6µM*	-19%
O=C(/C=C/c1ccco1)N(Cc1ccccc1)C1CCS(=O)(=O)C1 (stereo unspecified)	-24%	?	0%	17	-9%	15µM*
COc1ccc(CN2C[C@H](Cc3ccccc3)[C@@H](CC(=O)Nc3ccccc3)C2=O)cc1	16µM*	?	4%	6	22µM*	-4%
COc1cc(OC)cc(C(=O)N2CCN(c3ccccc3F)CC2)c1	?	?	?	29	-9%	?
C[C@H](CO)N1C[C@H](C)[C@@H](CN(C)C(=O)Nc2ccc(C(F)(F)F)cc2)Oc2c(NS(=O)(=O)c3ccccc3)cccc2C1=O	-26%	2%	13%	10	0%	6%
CCc1ccc(-c2cc(C(=O)Nn3cnnc3)c3ccccc3n2)cc1	13µM*	?	2%	26	7.3µM*	0%
SMILES	DT40 TDP1 no CPT	BCR signal inh	MCF10A rereplic	IL1B secr inh	TDP1 cell CPT	SW480 rereplic
Cc1ccccc1C=Nc1ccccc1C(N)=O	4.6µM*	0%	3.3µM*	-1	5.2µM*	4.1µM*
c1ccc(-c2c[n+]3c(n2-c2ccccc2)SCC3)cc1	21µM*	?	12%	-10	?	21%
COc1ccc(-c2cc(C(=O)NCc3ccc(F)cc3)no2)cc1	-17%	nt	nt	nt	-14%	nt
S=c1[nH]nc(C2CC2c2ccc(Cl)cc2)n1-c1ccc(Cl)cc1 (stereo unspecified)	?	5%	?	-102*	?	?
CC(C(=O)NCCN1C(=O)S/C(=C\c2cccnc2)C1=O)N1C(=O)c2ccccc2C1=O (stereo unspecified)	12%	-2%	1%	6	-30%	-1%
Cn1c(C(=O)NCCN2CCOCC2)cc2c(=O)n(C)c3ccccc3c21	-16%	7%	0%	-8	?	-2%
Cc1onc(-c2ccccc2)c1C(=O)Nc1ccccc1N1CCOCC1	?	-13%	-1%	18	?	2%
Cc1ccc(N=c2c([N+](=O)[O-])nn(-c3ccc4c(c3)OCCO4)n2O)cc1F	?	-6%	?	-12	?	13%
COC(=O)[C@@]12C[C@@H](CC(=O)N3CCN(C(=O)c4ccco4)CC3)C(=O)N(CCc3ccc(OC)c(OC)c3)C1=CCC(C)(C)C2	?	nt	nt	-51*	?	nt
CC1(C)CC(=O)C(C=NCCN2CCOCC2)=C(O)C1	-26%	-8%	-5%	1	-24%	6.5µM*
CC(C)c1c(C(=O)N/N=C/c2ccc(C(F)(F)F)cc2)nnn1-c1nonc1N	13µM*	20%	?	18	15µM*	26%
C=CC[C@@H](CC(=O)N[C@H](CO)Cc1ccccc1)C(=O)N[C@H](COC(=O)[C@@H](CC=C)CC(=O)OC(C)(C)C)Cc1c[nH]c2ccccc12	?	?	18%	?	?	6%

Screening data (PubChem BioAssay)
